Lmaj promast – reduces viability of Leishmania major promastigotes. resazurin fluorescence viability. inhibition, % at 10 µM. 200,000 tested, 9% active; in the data active = inhibition above about 50%;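 note: promastigotes grown with compound for 44 hours at 28 °C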
WT yeast gro inh – growth inhibition of WT yeast, mitochondrial fusion screen; mitochondrial fusion phenotypic screen, WT strain; inhibition, % at 10 µM; 190,000 tested, 2.1% active; in the data active = inhibition above about 58%; tested in S. cerevisiae
Arbovirus anti – arbovirus infection inhibition | inhibition, % at 10 µM | arbovirus infection cell-based antiviral screen | AID 1251 | 200,000 tested, 0.37% active; in the data active = inhibition above about 30%
CHOP inh – blocks CHOP induction under ER stress; CHO-K1 CHOP-promoter luciferase, tunicamycin-induced, 15-18 h; inhibition, % at 10 µM; 220,000 tested, 3.8% active; AID 2732;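 active = compounds that reduced the stress-induced luciferase reporter signal by more than about 70% of percent inhibition, limit read from the data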;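 note: 0% = tunicamycin plus vehicle and 100% = wells without tunicamycin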
Starred values were filed as active, the others as inactive. An excerpt weighted towards active compounds, which were near 12% of everything screened.

Screening CCOC(=O)C1CCCN(CC(O)COCc2ccc3c(c2)OCO3)C1 (stereo not drawn) returned Lmaj promast 19.0, WT yeast gro inh -14.6, Arbovirus anti -0.8 and CHOP inh 24.4.
`O=C(Nc1nc(-c2ccccc2)cs1)c1ccc(Br)o1` gave Lmaj promast -7.1, WT yeast gro inh 63.2*, Arbovirus anti -12.7 and CHOP inh 74.4*.
O=C(c1ccccc1)N1CCc2ccccc21 was read as Lmaj promast -2.1, WT yeast gro inh -1.1, Arbovirus anti -4.6 and CHOP inh 32.0.
`c1ccc2nc(-c3nccs3)ccc2c1` gave Lmaj promast -1.8, WT yeast gro inh 16.1, Arbovirus anti 1.9 and CHOP inh -4.5.
For CCCCCCn1c(N)c(C#N)c2ccc([N+](=O)[O-])cc2c1=O the results were Lmaj promast 8.1, WT yeast gro inh -8.0, Arbovirus anti 1.8 and CHOP inh 33.2.
`CCN(CC)S(=O)(=O)c1cccc(C(=O)N[C@H](C(=O)OCC(=O)NC(=O)NC)C(C)C)c1` gave Lmaj promast 0.2, WT yeast gro inh -2.8, Arbovirus anti 6.0 and CHOP inh 9.7.
For Cc1nc(NC(=O)COC(=O)CCS(=O)(=O)c2ccccc2Cl)c(Cl)cc1Cl the results were Lmaj promast 3.2, WT yeast gro inh 61.4*, Arbovirus anti -4.3 and CHOP inh -15.4.
`Cc1ccc2nc(-c3cccc(NS(C)(=O)=O)c3)cc(-c3ccccc3)c2c1` gave Lmaj promast 19.9, WT yeast gro inh 94.0*, Arbovirus anti -31.6 and CHOP inh 85.0*.
`Cc1ccc(NC(=S)N/N=C/c2c(C)[nH]c3ccccc23)cc1` gave Lmaj promast 44.7, WT yeast gro inh 96.0*, Arbovirus anti -29.7 and CHOP inh 67.1.
`COc1cc([C@@H]2c3cc4c(cc3[C@@H](O)[C@H]3COC(=O)[C@H]23)OCO4)cc(OC)c1O[Si](C)(C)C(C)(C)C` gave CHOP inh 86.6*.
COc1cc(NC(=S)NCc2cccnc2)cc(OC)c1OC was read as Lmaj promast 11.7, WT yeast gro inh 4.6, Arbovirus anti 2.3 and CHOP inh 10.8.
`CC(=O)Nc1ccc(Nc2nc(C)c([N+](=O)[O-])c(Nc3ccccc3)n2)cc1` gave Lmaj promast 91.2*, WT yeast gro inh 12.7, Arbovirus anti -3.2 and CHOP inh 55.4.
Screening COc1ccc(Oc2nc3ccccc3nc2C(F)(F)F)cc1 returned Lmaj promast -1.9, WT yeast gro inh 0.2, Arbovirus anti 2.5 and CHOP inh 70.4*.
For Cc1ccc2[nH]c(=O)c3cc(C(=O)N(C)Cc4ccco4)sc3c2c1 the results were Lmaj promast 55.8*, WT yeast gro inh 15.8, Arbovirus anti -8.4 and CHOP inh 28.8.
`CCc1c(C(=O)NNC(=S)NCCc2ccccc2)csc1C` gave Lmaj promast -0.8, WT yeast gro inh 2.9, Arbovirus anti 1.5 and CHOP inh -25.2.
For Cc1noc(C)c1C(=O)OCC(=O)Nc1c(F)cccc1F the results were Lmaj promast -6.5, WT yeast gro inh 2.0, Arbovirus anti 23.0 and CHOP inh 10.3.
For CCOc1ccc(NC(=O)CCN2CCN(S(=O)(=O)c3cc(Cl)ccc3OC)CC2)cc1 the results were Lmaj promast 98.9*, WT yeast gro inh 6.5, Arbovirus anti -10.5 and CHOP inh 9.2.
`O=C1CSC2=NCN(c3ccc4c(c3)OCO4)CN12` gave Lmaj promast 14.2, WT yeast gro inh -8.7, Arbovirus anti -0.9 and CHOP inh 94.4*.
For O=C(NCc1ccc(F)cc1)C(C(=O)NCc1ccc(F)cc1)c1ncc(C(F)(F)F)cc1Cl the results were Lmaj promast 18.7, WT yeast gro inh 2.6, Arbovirus anti -0.7 and CHOP inh 32.8.
Cn1ncc(Br)c1C(=O)OCC(=O)Nc1nc(-c2ccccc2)cs1 was read as Lmaj promast 47.5, WT yeast gro inh -0.4, Arbovirus anti 5.5 and CHOP inh 52.2.
`CCCOC(=O)Nc1c(C)cccc1C(C)C` gave Lmaj promast -3.8, WT yeast gro inh 0.9, Arbovirus anti 6.6 and CHOP inh -18.1.
Screening Cc1nn(CC(=O)NCCCc2ccccc2)c(C)c1[N+](=O)[O-] returned Lmaj promast -12.0, WT yeast gro inh -13.8, Arbovirus anti 1.0 and CHOP inh 18.3.
For CCn1c(=O)c(C(=O)Nc2ncccc2C)c(O)c2ccccc21 the results were Lmaj promast 2.9, WT yeast gro inh 59.3*, Arbovirus anti 1.5 and CHOP inh 38.6.
CCN(CC)CC(C)(C)NS(=O)(=O)c1ccc(Cl)cc1 was read as Lmaj promast 70.8*, WT yeast gro inh 4.3, Arbovirus anti -1.7 and CHOP inh 8.3.
`CC(Oc1ccc2ccc(=O)oc2c1)C(=O)c1ccccc1` (stereo not drawn) gave Lmaj promast 68.9*, WT yeast gro inh -18.2, Arbovirus anti 0.7 and CHOP inh 15.9.
For CN(C)C(=O)CCC(=O)N1CCCC(C(=O)c2ccc3c4c(cccc24)CC3)C1 (stereo not drawn) the results were Lmaj promast 6.3, WT yeast gro inh 3.7, Arbovirus anti 3.9 and CHOP inh 18.4.
Screening Nc1ccc(OCc2ccco2)cc1 returned Lmaj promast 1.2, WT yeast gro inh 0.3, Arbovirus anti -4.6 and CHOP inh -0.6.
Cc1ccc(-c2nc(-c3cccnc3)no2)c(C)c1 was read as Lmaj promast 3.2, WT yeast gro inh 29.0, Arbovirus anti 2.3 and CHOP inh 73.4*.
Nc1ncnc2oc(-c3ccco3)c(-c3ccco3)c12 was read as Lmaj promast 51.6*, WT yeast gro inh 20.5, Arbovirus anti 2.1 and CHOP inh 55.2.
Screening S=C1NCCc2ccc(Cl)cc2C1c1ccccc1 (stereo not drawn) returned Lmaj promast -1.6, WT yeast gro inh 70.8*, Arbovirus anti -8.4 and CHOP inh 6.4.
For COc1ccc(N2CCN(C(=O)C(Cc3ccccc3)n3cccc3)CC2)cc1 (stereo not drawn) the results were Lmaj promast 5.8, WT yeast gro inh 18.2, Arbovirus anti 9.6 and CHOP inh 59.6.
For CCOC(=O)C1CCN(C(=O)CSCc2nc(-c3ccc(OCC)cc3)oc2C)CC1 the results were Lmaj promast -1.6, WT yeast gro inh 11.6, Arbovirus anti 5.5 and CHOP inh 76.7*.
For CSCC(C)N1CCC(CO)(CCc2ccccc2)CC1 (stereo not drawn) the results were Lmaj promast 82.2*, WT yeast gro inh -15.5, Arbovirus anti 0.0 and CHOP inh 21.4.
`CC(CN1CCCCC1)OC(=O)C(C)(c1ccccc1)c1ccccc1` (stereo not drawn) gave Lmaj promast 100.2*, WT yeast gro inh 5.7, Arbovirus anti -3.0 and CHOP inh 59.0.
Screening COc1ccc(N2CCC(CNC(=S)Nc3cccc(OC)c3)C2)cc1 (stereo not drawn) returned Lmaj promast 60.1*, WT yeast gro inh 19.1, Arbovirus anti -6.2 and CHOP inh -2.3.
For CCc1ccc(NC(=O)C(C)Oc2nnc(-c3cccs3)c(-c3cccs3)n2)cc1 (stereo not drawn) the results were Lmaj promast 84.1*, WT yeast gro inh 7.8, Arbovirus anti -14.8 and CHOP inh -27.6.
For CCOC(=O)c1nnn2c1nc(Nc1cccc(C(F)(F)F)c1)c1ccccc12 the results were CHOP inh 12.9.
C#CCNC(=O)C1=C[C@H](c2ccccc2)[C@@H](CCCO)[C@H](OCC)O1 was read as Lmaj promast -9.2, WT yeast gro inh -5.1, Arbovirus anti 1.3 and CHOP inh 6.8.
Screening Cc1[nH]c2c([N+](=O)[O-])cccc2c1C returned CHOP inh 25.3.
For Cc1noc(C)c1S(=O)(=O)N1CCC(C(=O)N2CCC(N3CCCCC3)CC2)CC1 the results were Lmaj promast -4.8, WT yeast gro inh 15.6, Arbovirus anti 6.1 and CHOP inh -7.0.

Assay outcomes as filed in PubChem BioAssay.
